# Screening results as filed in PubChem.
# CYP2C19 act: cytochrome P450 2C19 (human) activation. P33261. recombinant CYP2C19, luciferin-H EGE luminescence; hits give high values; 0 = fully inhibited enzyme, 1 = untreated enzyme. activation factor at 5 µM. 96,000 tested, under 10 active;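 active = activation factor of at least 2 at 5 µM in the primary screen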;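 also: 0 = wells with 2.5 mM tranylcypromine and 1 = vehicle-only wells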
# CD11b adhes enh: enhancers of human CD11b/CD18 binding to fibrinogen. actives 0.07% (n = 93,000). AID 1499. K562 CD11b/CD18 adhesion to fibrinogen, ATPlite luminescence. activation, % at 10 µM. P05107+P11215;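 active = 10 µM primary screen giving 50% or more activity, confirmed by 40% or more on retest at that dose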
# Target sequence (P05107 whole entry, looked up, other chains not shown): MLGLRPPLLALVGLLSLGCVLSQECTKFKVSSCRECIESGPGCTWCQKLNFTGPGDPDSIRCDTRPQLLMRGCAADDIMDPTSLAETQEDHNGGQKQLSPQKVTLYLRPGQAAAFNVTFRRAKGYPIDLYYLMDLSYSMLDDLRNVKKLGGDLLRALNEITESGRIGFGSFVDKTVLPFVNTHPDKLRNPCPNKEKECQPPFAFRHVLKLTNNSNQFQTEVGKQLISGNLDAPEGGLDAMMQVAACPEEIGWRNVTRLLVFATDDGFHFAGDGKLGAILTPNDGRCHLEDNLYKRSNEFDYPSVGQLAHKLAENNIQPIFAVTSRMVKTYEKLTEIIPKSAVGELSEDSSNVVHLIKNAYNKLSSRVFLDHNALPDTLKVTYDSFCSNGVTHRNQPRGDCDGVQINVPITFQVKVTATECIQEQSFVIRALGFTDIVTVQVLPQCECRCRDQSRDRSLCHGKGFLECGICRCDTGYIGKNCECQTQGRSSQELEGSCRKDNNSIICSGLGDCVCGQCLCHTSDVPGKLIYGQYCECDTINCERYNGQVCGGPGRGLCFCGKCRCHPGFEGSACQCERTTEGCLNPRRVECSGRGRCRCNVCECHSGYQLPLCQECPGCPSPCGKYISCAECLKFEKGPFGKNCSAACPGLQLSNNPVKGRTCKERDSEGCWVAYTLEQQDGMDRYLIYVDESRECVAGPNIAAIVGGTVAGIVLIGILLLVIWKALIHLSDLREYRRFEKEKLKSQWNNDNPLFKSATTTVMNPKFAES
# CYP2C9 inhib: human CYP2C9 inhibition; P11712; CYP2C9 Supersomes, luciferin-H conversion, luminescence; inhibition, % at 5 µM; actives 20% (n = 96,000); AID 777;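 active = blocking of liver enzyme CYP2C9 beyond about 50% at 5 µM, limit read from the data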
# CYP2C9 act: CYP2C9 (human) activation. P11712. recombinant CYP2C9, luciferin-H conversion, luminescence; hits give high values; factor 1 = untreated enzyme, 0 = blocked. activation factor at 5 µM. actives 1.4% (n = 96,000). AID 1024;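 active = activation factor of 2 or more for CYP2C9 at a 5 µM dose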;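 also: 0 = sulfaphenazole-blocked wells and 1 = vehicle-only wells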
# CYP2C19 inhib: blocks human cytochrome P450 2C19; P33261; CYP2C19 Supersomes, luciferin-H EGE luminescence, 30 min; inhibition, % at 5 µM; actives 21% (n = 96,000); AID 778;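 active = CYP2C19 inhibition above a set limit at 5 µM in the primary screen, cut at about 50% in these data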;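 also: plate controls were negative control wells for no effect and 2.5 mM tranylcypromine positive control for full effect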
# CD11b adhes inh: CD11b/CD18-fibrinogen binding inhibition; P05107+P11215; K562 CD11b/CD18 adhesion to fibrinogen, ATPlite luminescence; Mn2+ added to activate the integrin; inhibition, % at 10 µM; actives 0.54% (n = 93,000);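 active = primary inhibition of 50% or more at 10 µM, then 40% or more on retest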
# Active calls of the source: *; . = no result given. An excerpt weighted towards active compounds, which were near 28% of everything screened.
SMILES,CYP2C19 act,CD11b adhes enh,CYP2C9 inhib,CYP2C9 act,CYP2C19 inhib,CD11b adhes inh
Fc1ccccc1CNc1ccc(Cl)c(Cl)c1,0.9,4.8,7.2,0.9,12.7,-0.8
COc1ccc(C2=Nn3c(nnc3-c3ccco3)SC2)cc1OC,0.6,.,56.9*,0.4,37.0,.
CCOc1ccccc1NC(=O)CCCc1nc2ccccc2c(=O)[nH]1,0.7,-2.6,9.0,0.9,25.8,-19.7
COc1ccc(C(=O)CC(Nc2ccc([N+](=O)[O-])cc2)c2ccc(Cl)cc2)cc1 (stereo not drawn),0.3,1.2,78.1*,0.2,66.6*,-53.6
CCOC(=O)C1=C(c2ccccc2)Nc2ncnn2C1c1ccc(OC)c(OC)c1OC (stereo not drawn),0.7,.,25.3,0.7,27.4,.
COc1ccccc1N(C)S(=O)(=O)c1ccc(C(=O)NC(C)(C)C)cc1,0.7,-1.0,72.8*,0.3,27.3,-35.4
O=C1C(Cl)=C(N2CCCCC2)C(=O)N1c1ccccc1,0.7,9.0,11.3,0.9,25.1,3.2
CCOC(=O)C1=C(C)C(c2ccccc2)NC(=S)N1 (stereo not drawn),0.4,1.9,23.9,0.8,63.3*,-4.2
NC(=O)C1CCN(C(=O)C2c3ccccc3C(=O)N3CCc4ccccc4C23)CC1 (stereo not drawn),1,-3.2,18.0,0.8,-4.3,-3.8
CC(C)C(NC(=O)c1ccco1)C(=O)NCC(c1ccco1)N1CCCCC1 (stereo not drawn),0.7,-3.8,30.5,0.7,30.6,-34.4
Cc1cc(NS(=O)(=O)c2ccc(Nc3nc(-c4sc(NC(=O)c5ccccc5)nc4C)cs3)cc2)no1,1.2,-5.2,75.0*,0.3,-17.5,78.9*
COc1cccc(C2C(C#N)=C(N)Oc3cc(C)oc(=O)c32)c1OC (stereo not drawn),0.6,0.8,74.5*,0.3,44.4,-1.6
CCOC(=O)CSc1ccc(S(=O)(=O)N(C)C2CCCCC2)cc1[N+](=O)[O-],0.4,3.4,88.2*,0.1,64.5*,8.4
O=C(CN1CCC(O)CC1)N1c2ccccc2C=Cc2ccccc21,0.8,-4.9,13.1,0.9,16.6,1.1
COc1cc(NC(=O)COC(=O)c2nc3nc(C)cc(C)n3n2)cc(OC)c1,1,.,9.7,0.9,-2.6,.
COc1ccc(CCNC(=O)COc2ccc(S(=O)(=O)N3CCOCC3)cc2)cc1OC,0.9,-3.6,50.3*,0.5,14.9,25.7
Cc1cc(C(=O)OCC(=O)c2ccc3c(c2)NC(=O)CO3)c2ccccc2n1,0.8,37.4,-61.5,1.6,22.2,12.3
NS(=O)(=O)c1ccc(CCNc2ncnc3sccc23)cc1,0.2,-4.3,41.8,0.6,82.8*,81.8
CCOC(=O)CSc1nc(Nc2ccc3c(c2)OCO3)c2ccccc2n1,0.1,0.5,98.2*,0,85.6*,-13.9
COc1cc(C(c2nnnn2C(C)(C)C)N2CCN(c3nc4ccccc4s3)CC2)ccc1O (stereo not drawn),0.4,-2.7,97.0*,0,60.6*,-5.2
COc1cc(CC(=O)OCC(=O)Nc2cccc([N+](=O)[O-])c2)cc(OC)c1OC,.,4.8,.,.,.,-7.7
CC(OC(=O)c1cc(=O)[nH]c2ccccc12)c1ccccc1 (stereo not drawn),0.6,1.1,54.0*,0.5,38.3,-7.3
CCOC(=O)c1cccc(NC(=O)c2ccco2)c1,0.7,.,-15.7,1.2,27.3,.
Cc1cccc(OCCC(=O)NCC(=O)Nc2c(C)cccc2C)c1,.,-1.2,.,.,.,9.0
Nc1cc(-c2ccc(Cl)cc2)nn1S(=O)(=O)c1ccc(Cl)cc1,0.8,-0.7,24.8,0.8,18.1,6.4
SMILES,CYP2C19 act,CD11b adhes enh,CYP2C9 inhib,CYP2C9 act,CYP2C19 inhib,CD11b adhes inh
S=C(NCc1ccco1)Nc1ccc(Cl)c(Cl)c1,0.5,-4.5,36.4,0.6,53.1*,83.3
C=CCNC(=O)C1CC(=O)N(c2ccc(OCC(=O)Nc3cccc(OC)c3)cc2)C1 (stereo not drawn),0.8,-2.2,55.9*,0.4,18.7,-1.6
CCCCSc1nnc(CNC(=O)C23CC4CC(CC(C4)C2)C3)n1Cc1ccccc1,.,-1.2,.,.,.,0.3
Nc1nc(Nc2ccccc2Br)nc(C(F)(F)F)n1,0.5,3.2,53.6*,0.5,46.4,-14.4
Clc1ccc(-c2nnc(SCc3nc(-c4ccccc4)no3)o2)cc1,0.9,-1.1,70.7*,0.3,9.5,-12.8
Cc1nnc(SCC(=O)Nc2nsc(-c3ccccc3)n2)s1,1,-3.5,8.7,0.9,-2.3,5.8
COc1ccc(C2C3=C(CC(C)(C)CC3=O)Oc3ncn(Cc4ccco4)c(=N)c32)cc1 (stereo not drawn),1.1,-1.1,4.8,1,-6.8,-6.6
CC(=O)N(c1cccc(C)c1)C1SC(=O)N(c2ccccc2)C1=O (stereo not drawn),0.3,-2.2,44.3,0.6,68.1*,-3.1
Cc1cccc2[nH]c3c(N4CCC5(CC4)OCCO5)ncnc3c12,0.5,-0.9,17.4,0.8,50.8*,19.5
Cc1cc(OCCCCCNCCO)cc(C)c1Cl,0.8,-2.2,16.5,0.8,17.3,-3.9
O=C(Cc1cccs1)N1CCN(c2nc(-c3ccc(Cl)cc3)cs2)CC1,0.3,-2.1,90.8*,0.1,65.1*,51.0
CC(=O)Nc1ccc(S(=O)(=O)NCCSCc2ccc(Cl)cc2Cl)cc1,0.4,.,80.9*,0.2,56.8*,.
CC1(C)CC(=O)C=C(OC(=O)c2ccc(Cl)cc2)C1,0.8,-5.4,53.1*,0.5,17.8,11.8
C/C=C(\C)CN1CCN(c2cccc(C)c2C)CC1,0.7,.,15.5,0.8,28.5,.
Cc1ccc(S(=O)(=O)CC(=O)c2ccc(C(C)(C)C)cc2)cc1,0.6,-3.7,13.1,0.9,41.1,4.7
O=C(CCCc1nc2ccccc2s1)Nc1nccs1,0.6,-2.0,29.3,0.7,42.4,-11.1
O=C(Nc1ccc(F)cc1)Nc1ccccc1NS(=O)(=O)c1cccs1,.,-3.1,.,.,.,27.0
O=S(=O)(NCc1ccncc1)c1ccccc1,0.1,-4.2,33.3,0.7,91.3*,6.2
O=C(Nc1ccc(Cl)c(Cl)c1)N(Cc1cccnc1)Cc1ccco1,0,-0.7,99.6*,0,99.0*,0.7
Clc1ccccc1Cn1nnc2c(Nc3ccccc3)ncnc21,0.9,-0.8,-21.7,1.2,8.3,-1.4
Cc1cc(C)n(-c2ccc(-n3ccnc3)nn2)n1,0,-4.7,40.0,0.6,99.4*,22.3
COc1ccc(NC(NC(=O)c2ccc(OC)cc2)C(Cl)(Cl)Cl)cc1 (stereo not drawn),0.3,.,84.2*,0.2,66.3*,.
CCn1cc(C(=O)C(F)(F)F)c2ccccc21,0.9,.,-131.4,2.3*,6.8,.
Cn1c(C(=O)OCC(=O)NCc2ccco2)cc2sccc21,0.6,-1.1,26.1,0.7,39.5,-6.0
CCOC(=O)N1CCN(C(=O)c2ccc3c(SCC(=O)O)c4c(nc3c2)CCC4)CC1,1,-2.4,27.9,0.7,2.2,-1.8
O=C(Cn1cnc2c(nnn2Cc2ccccc2F)c1=O)NCc1ccco1,1,.,-14.8,1.1,0.3,.
